Screening data: PubChem, Bradner/Qi Labs at DFCI
CBX7 inh: CBX7 inhibition, primary AlphaScreen; 66,000 compounds, 1.1% hits; normalised signal (fraction of DMSO) (no concentration beside the values); AlphaScreen His6-CBX7 / biotin-H3K27me3 peptide binding; active compounds read low; O95931; AID 1224903; in the data active = normalised signal below about 0.5
Target sequence (O95931 whole entry, looked up): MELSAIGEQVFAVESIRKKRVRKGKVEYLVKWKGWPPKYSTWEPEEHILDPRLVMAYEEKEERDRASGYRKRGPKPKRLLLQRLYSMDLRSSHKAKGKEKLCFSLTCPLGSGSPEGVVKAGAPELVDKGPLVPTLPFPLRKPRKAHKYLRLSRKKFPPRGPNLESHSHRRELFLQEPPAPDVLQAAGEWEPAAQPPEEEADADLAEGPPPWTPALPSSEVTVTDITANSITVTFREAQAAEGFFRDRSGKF
Starred values were filed as active, the others as inactive. Only a selection was taken, and hits are over-represented in it overall.

SMILES	CBX7 inh
Cc1cc2ncn(CC(O)COCC3CC=CCC3)c2cc1C (stereo unspecified)	0.65
O=C1Nc2ccccc2Oc2cc([N+](=O)[O-])cc(OCCO)c21	0.93
CCCCn1cnc2cc(NCc3cccc(OC)c3OC)ccc21	0.54
CC1CCCN(S(=O)(=O)c2ccc(C(=O)Nc3cccc(-c4nc5ccccc5[nH]4)c3)cc2)C1 (stereo unspecified)	0.86
Cc1ccc(CN2C(=O)C(C)(C)N(C(=O)c3ccc(Cl)cc3)c3ccccc32)c(C)c1	1.2
Cc1cccc(NC(=O)C2CCCN(S(=O)(=O)c3cnc[nH]3)C2)n1 (stereo unspecified)	0.91
CCOCCCNC(=O)c1ccc2c(c1)N(Cc1ccc(Cl)cc1)C(=O)c1ccccc1S2=O (stereo unspecified)	1
Clc1ccc(-c2nc3ccccn3c2Nc2ccc3c(c2)OCCO3)cc1	0.61
Cc1cccc(CC(=O)N2CC(=O)Nc3ccc(Cl)cc3C2c2ccccc2)c1 (stereo unspecified)	0.62
Cc1cc(N2CCC(C)CC2)nc2ccc(NC(=O)CCC(=O)NCCCN3CCCC3)cc12	0.97
Cc1ccc(C)c(N2CC(c3nc4ccccc4n3CCOc3ccccc3)CC2=O)c1 (stereo unspecified)	0.7
CCc1ccc(NC2c3ccccc3C(=O)N2c2ccc(Cl)cc2)cc1 (stereo unspecified)	0.68
Clc1ccc(-n2ncc3c(Nc4ccc(OCc5ccccc5)cc4)ncnc32)cc1	0.98
c1cncc(-c2nc3ccccc3[nH]2)c1	1.2
CCOc1ccc(C(=O)NCCc2cc3c(OC)ccc(OC)c3[nH]c2=O)cc1	0.91
COc1ccc(S(=O)(=O)NCCc2c(C)[nH]c3ccc(Br)cc23)cc1C	0.57
Cc1ccc(-c2nc3ncccn3c2Nc2c(C)cccc2C)cc1	0.9
Cc1c(Cl)cccc1NS(=O)(=O)c1ccc2[nH]cc(C(=O)NC3CCCCC3)c(=O)c2c1	0.94
c1csc(-c2nc3ccccn3c2Nc2ccc3c(c2)OCCO3)c1	0.77
Cc1ccc(S(=O)(=O)NCC(NC(c2ccccc2)c2ccccc2)c2ccccc2)cc1 (stereo unspecified)	0.84
CCCOc1ccc(-c2csc(NC(=O)c3ccc(S(=O)(=O)N4CCOCC4)cc3)n2)cc1	0.96
Cc1cccc(Cc2c(C)nc3nc(SCC(=O)NCc4ccccc4Cl)nn3c2C)c1	1.1
Cc1nc(N)sc1-c1csc(Nc2cccc(Cl)c2)n1	0.77
Cc1ccc2c(c1)-c1c(cnn1CC(=O)NCc1ccccc1Cl)CO2	0.89
NC(=O)c1oc2ccccc2c1NC(=O)c1ccc(S(=O)(=O)N2CCCCC2)cc1	1
SMILES	CBX7 inh
CCc1ccc(NS(=O)(=O)c2ccc3[nH]cc(C(=O)NCc4ccccn4)c(=O)c3c2)cc1	1
O=C(Nc1ccc(-c2nc3ccccc3s2)cc1)c1ccccc1Cl	1.2
CCCC(=O)NC(c1cccs1)c1cc(Cl)c2cccnc2c1O (stereo unspecified)	0.27*
Cc1cccc(NC(=O)CCC2=NS(=O)(=O)c3ccccc3N2)c1	0.94
O=C(CN1CCOCC1)NCC1(c2ccccc2)CCOCC1	0.87
O=C(Nc1ccccc1-c1nc2ccccc2s1)c1ccc2c(c1)OCCO2	0.88
O=C(NCc1ccncc1)c1cc(-c2ccccc2)nc2ccc(Br)cc12	1.1
CC(C)N(C(=O)Nc1ccc2snnc2c1)C(C)C	1
CCCCCCCNC1CC(=O)N(c2cccc(Cl)c2)C1=O (stereo unspecified)	1
Cn1c(C(=O)NCCCN2CCN(c3ccc(F)cc3)CC2)cc2sc(Cl)cc21	0.81
CCCc1ccc(OCC(O)CN2CCN(c3ccccc3OC)CC2)cc1 (stereo unspecified)	1
N#Cc1nc(COc2ccc(Cl)cc2)oc1N1CCOCC1	1.2
CCOC(=O)c1c(CNC2CCCCC2)n(-c2ccccc2)c2cc(Br)c(OC)cc12	1
Cc1ccc(CNC(=O)CCc2nc3ccccc3n(Cc3c(F)cccc3Cl)c2=O)cc1	1
COC(=O)c1c[nH]n2c(NC3CCCCCC3)c(-c3cccc(C)c3)nc12	0.44*
CN1CC(=O)Nc2cc(C(=O)NCC3CCCO3)ccc21 (stereo unspecified)	1.1
COc1ccc(N2CCN(c3oc(COc4ccccc4OC)nc3C#N)CC2)cc1	0.55
CCS(=O)(=O)NC(C)C(c1cccs1)N1CCN(c2ccc(OC)cc2)CC1 (stereo unspecified)	0.83
COc1ccccc1Nc1cc(C(F)(F)F)nc2c(OC)ccc(OC)c12	0.2*
Cc1ccccc1CN1C(=O)C(O)(CC(=O)c2ccccc2)c2ccccc21 (stereo unspecified)	0.91
O=C(CC1(O)C(=O)N(CCc2ccccc2)c2ccc(Br)cc21)c1ccccc1 (stereo unspecified)	0.63
Clc1cccc(Oc2nc(-c3ccccc3)nc3c2oc2ccccc23)c1	1.1
O=C(Nc1nc(-c2ccncc2)cs1)c1ccc(S(=O)(=O)N2CCCCCC2)cc1	1
CCN(CCCNC(=O)CCc1nc(-c2ccc(OC)cc2)no1)c1cccc(C)c1	0.42*
CC1CCN(S(=O)(=O)c2ccc3c(c2)N(CC(=O)N2CCC(C(N)=O)CC2)C(=O)CO3)CC1	1
SMILES	CBX7 inh
c1ccc2c(OCc3nc(-c4ccncc4)no3)cccc2c1	1
CCC(=O)Nc1nc(C)c(-c2csc(Nc3ccc(OC)cc3)n2)s1	0.5*
Cc1cc(C)n(-c2nc3ccccc3nc2Nc2ccc(N(C)C)cc2)n1	0.22*
CC1(C(=O)NC2CCCCCC2)CCC(=O)N1Cc1ccc(F)cc1Cl (stereo unspecified)	1.2
Oc1c(C(Nc2ccccc2)c2ccccc2)ccc2cccnc12 (stereo unspecified)	0.24*
CCOC(=O)c1cccc(NC(=O)CC2C(=O)N(c3ccccc3)C(=O)N2Cc2ccc(F)cc2)c1 (stereo unspecified)	1
Cc1[nH]nc(-c2ccc(O)c(C)c2O)c1Oc1ccccc1	0.64
Brc1ccc(-c2nc(-c3ccccc3)c(-c3ccc(Sc4ccccc4)cc3)[nH]2)cc1	0.86
CCOc1ccc(-c2nnc(Nc3cccc(O)c3)c3ccccc23)cc1	0.49*
O=C(c1ccc(C#Cc2ccccc2)o1)N1CCN(c2ccccn2)CC1	0.45*
CCOc1cc2c(cc1OCC)C1C(C(=O)Nc3cc(C)ccn3)c3ccccc3C(=O)N1CC2 (stereo unspecified)	0.19*
CC(C)c1ccc(NC(=O)C(c2ccccc2)N2CCc3ccccc32)cc1 (stereo unspecified)	0.49*
Cc1cc(=O)n2ccc(CN3CCCCC3)c(O)c2n1	0.0042*
CCC(Oc1ccc(F)cc1)C(=O)Nc1c(C(=O)c2ccccc2)oc2ccccc12 (stereo unspecified)	1.4
CCCCN(CC)S(=O)(=O)c1ccc(C(=O)Nc2nc(-c3ccccn3)cs2)cc1	0.48*
CC(C)CN(CC(C)C)S(=O)(=O)c1ccc(C(=O)Nc2nnc(C3CC3)o2)cc1	0.0062*
Cc1ccc(S(=O)(=O)Nc2ccccc2CNc2ccccn2)cc1	0.9
Cc1ccc(C)c(-c2csc(Nc3ccc(F)cc3)n2)c1	0.94
COc1ccccc1CN(C)CCc1ccccn1	1
CCCCN(CCCC)S(=O)(=O)c1ccc(C(=O)Nc2nc3c(s2)COc2ccccc2-3)cc1	0.96
CCC(C)NC(=O)CC(C(=O)N1CCc2ccccc21)n1ccnc1 (stereo unspecified)	1
COc1ccccc1Nc1cc(C)nc2c(C)cccc12	1.1
Cc1cccc(C)c1Nc1c(-c2ccsc2)nc2ncccn12	1.1
CCc1ccc2oc(-c3ccc(NC(=O)c4ncn[nH]4)cc3)nc2c1	0*
